# Measurements from PubChem BioAssay AID1463 (National Center for Advancing Translational Sciences (NCATS), 2008).
# Hit rate of the full screen: of about 280,000 compounds, about 2,600 (0.93%) were called active. About 8% were inconclusive and are not listed. Calls come from the whole dose curve; as a rule, active = well fitted curve in the direction sought with a large enough effect; inconclusive = small, poorly fitted or top-dose-only effect; inactive = flat fitted curve, though single readings scatter. The entries come from a sample that favours actives as a whole. Entries that show only a call come without a potency.
# Assay: Counterscreen qHTS for Inhibitors of Tau Fibril Formation, Fluorescence Polarization; note: nearly all actives have a fitted effect of over 55% in size
# Conditions: tau K18 P301L Alexa594 fluorescence, heparin fibrillization; series mostly up to 57.7 µM
# In short: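 Human tau K18 P301L (15 uM unlabeled, 0.24 uM Alexa 594-labeled) in 100 mM sodium acetate pH 7 with 20 uM heparin, 6 hr at 37 C. ThT 30 uM added, 1 hr ambient; Alexa 594 FP and total fluorescence read at 555/632 nm.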
# Potency is the fitted concentration of half-maximal effect; tags give direction and shape of the fitted curve or compound fluorescence and quenching.
row,SMILES,Potency
1,Cc1nnc(SCC(=O)NCc2ccccc2Cl)c2nn(-c3ccccc3)c(C)c12,inactive
2,Cc1cc(NC(=O)c2cccc(Cl)c2)ccc1-c1cc2ccccc2oc1=O,inactive
3,CCn1c2ccccc2c2cc(NC(=O)Nc3ccc([N+](=O)[O-])cc3C)ccc21,8.91 µM [quencher] (active)
4,COc1ccc2nc(Nc3nc(-c4cc5ccccc5oc4=O)cs3)sc2c1,inactive
5,CCOC(=O)CN1C(C(=O)c2ccccc2)=C(OC(=O)C(C)(C)C)c2ccccc2S1(=O)=O,inactive
6,COc1ccc(-n2nnc(-c3nsc(NC(=O)c4ccc(C)c(C)c4)n3)c2C)cc1Cl,inactive
7,Cc1cccc(NC(=O)c2ccc(F)c(S(=O)(=O)N(C)C3CCCCC3)c2)c1,inactive
8,COc1ccc(C)cc1NC(=O)CCc1c(C)nn(-c2ccc(N3CCOCC3)nn2)c1C,inactive
9,Cc1cccc(C(=O)Nc2ccc(-c3nc4ncccc4o3)cc2C)c1,inactive
10,Cc1cc2c(cc3c(SCc4cccc(Cl)c4)nnc(C)n32)o1,inactive
11,COc1cc(OC)cc(C(=O)Nc2ccc3nc(Nc4cccc(C(F)(F)F)c4)cc(C)c3c2)c1,3.98 µM [quencher] (active)
12,Cc1ccc(C)c(N2CCN(c3ccc4cc(S(=O)(=O)N5CCC(C)CC5)ccc4n3)CC2)c1,inactive
13,CCN1CCN(C(=O)c2cc3cc4ccc(OC)cc4nc3s2)CC1,inactive
14,COc1ccccc1-c1c(C)nn2c(C)c(C(C)=O)cnc12,inactive
15,CC(=O)COc1ccc2c(-c3ccccc3)cc(=O)oc2c1,inactive
16,CCOc1ccccc1NC(=O)CN1CCCN(Cc2cccc(Cl)c2)S1(=O)=O,inactive
17,CCN(CC)CC(=O)c1c[nH]c2ccc(OC)cc12,inactive
18,CC(=O)N1CCCc2cc(S(=O)(=O)N3CCC(C(=O)NCc4ccc(F)cc4)CC3)ccc21,inactive
19,O=C(CCS(=O)(=O)c1ccccc1)N(Cc1cccnc1)c1nc2c(F)cccc2s1,inactive
20,COc1ccc2nc(NC(=O)[C@@H]3CCCN3C(=O)c3cccs3)sc2c1,inactive

row,SMILES,Potency
1,CCN1/C(=C/C(=S)Nc2ccccc2)Sc2ccccc21,10 µM [quencher] (active)
2,CC(=O)Nc1nc(C)c(-c2csc(Nc3ccc(S(N)(=O)=O)cc3)n2)s1,inactive
3,CCOc1cccc(CNC(=O)c2ccc(N3CCCC3)c(NC(=O)Nc3ccccc3CC)c2)c1,inactive
4,CSc1nc(=O)c2c(n1C)NC(=O)CC2c1ccccc1OC(C)C (centres undefined),inactive
5,COc1cccc(C(=O)Nc2nc3ccc(S(C)(=O)=O)cc3s2)c1,inactive
6,COc1ccc(Br)cc1C1CC(=O)Nc2c1c(C)nn2-c1nc(C)cc(C)n1 (centres undefined),inactive
7,CCC(=O)c1ccc(OCC(=O)Nc2ccc3nc(C)sc3c2)cc1,inactive
8,COc1cc(/C=N/NC(=O)CCc2n[nH]c(=O)[nH]c2=O)ccc1O,inactive
9,O=[N+]([O-])c1ccc(N2CCN(c3ccc(O)cc3)CC2)c(Cl)c1,14.1 µM [quencher] (active)
10,O=C(NNc1c2ccccc2nc2ccccc12)c1cc2ccccc2cc1O,4.47 µM [quencher] (active)
11,O=C(Nc1cccc(Cl)c1)Nc1ccccc1NS(=O)(=O)c1cccs1,11.2 µM [quencher] (active)
12,Cc1ccc(-n2ncc(C(=O)N(C)Cc3ccccc3)c2-n2cccc2)cc1,inactive
13,CCc1ccc(NC(=O)N2CCN(C(=O)c3nsc4ccccc34)CC2)cc1,inactive
14,COc1cc(NC(=O)Cn2nc(-c3ccc(C)c(C)c3)ccc2=O)cc(OC)c1,inactive
15,CCCn1c2ccccc2c2cnn(CC(=O)N(C)c3ccccc3CC)c(=O)c21,inactive
16,Cc1cc(C)cc(NC(=S)NCc2ccc(F)cc2)c1,inactive
17,CC(Nc1oc(-c2ccccc2)nc1-c1ccccc1)c1ccccc1 (centres undefined),inactive
18,COc1ccc(CCNC(=O)c2c3c(nc4ccccc24)C(=O)N(C2CCCCC2)C3)cc1OC,inactive
19,Cn1nnc2c(N3CCN(c4ccccc4)CC3)ncnc21,inactive
20,Clc1ccc(Nc2ncnc3c2nnn3Cc2ccccc2)cc1,inactive

row,SMILES,Potency
1,COc1ccc(-c2cn3nc(N4CCC(C(=O)Nc5cccc(C)c5C)CC4)sc3n2)cc1,inactive
2,CCOc1ccc2nc(NC(=O)CSc3nc4c(c(=O)n(C)c(=O)n4C)n3CC)sc2c1,inactive
3,Cn1c(=O)c2c(nc(SCC(=O)Nc3ccc(F)cc3)n2Cc2ccccc2)n(C)c1=O,inactive
4,CCC(=O)Nc1cccc(C(=O)OCc2cc(=O)n3nc(CC)sc3n2)c1,inactive
5,COc1cc(/C=N\Nc2nc(-c3cccs3)c(NC(C)=O)s2)ccc1O,17.8 µM [quencher] (active)
6,Oc1ccc2ccccc2c1N=Nc1nccs1,12.6 µM [quencher] (active)
7,COc1ccc(/C=N/N=C/c2c[nH]c(=O)c(C#N)c2Nc2ccccc2)cc1,inactive
8,O=C(O)c1cccc(S(=O)(=O)Nc2ccc(O)cc2Sc2nc3ccccc3s2)c1,inactive
9,CCOc1ccccc1C(=O)NC1(C(F)(F)F)NC(=O)N(CCc2ccc(OC)c(OC)c2)C1=O (centres undefined),inactive
10,COc1ccc(CCNS(=O)(=O)c2cc(-c3cc(C)no3)ccc2C)cc1OC,inactive
11,CN(c1ccc(OCC(=O)OCC(=O)Nc2cccc([N+](=O)[O-])c2)cc1)S(=O)(=O)c1ccc(F)cc1,10 µM [quencher] (active)
12,CC(CCCc1ccccc1)NC(=O)c1nn(-c2ccc(Cl)cc2)nc1CO (centres undefined),inactive
13,COc1ccc2[nH]cc(/C=C(/C#N)S(=O)(=O)c3ccccc3)c2c1,25.1 µM [quencher] (active)
14,CCCC(=O)Nc1nc2ccc(NC(=O)c3c(F)c(F)c(OC)c(F)c3F)cc2s1,inactive
15,CCCn1c2ccccc2c2cnn(CC(=O)NCC3CCN(Cc4ccc(C)cc4)CC3)c(=O)c21,inactive
16,CC1(C)N=C(SCc2ccccc2Cl)c2ccccc2N1,12.6 µM [quencher] (active)
17,Cc1nc2cc3c(cc2s1)OCO3,inactive
18,CCc1cnc2c(c1SCC(=O)c1ccccc1)c(=O)n(C)c(=O)n2C,inactive
19,CCNc1nc(NCC)nc(N/N=C/c2ccc(O)c(OC)c2)n1,inactive
